This note sets out measurements from PubChem BioAssay.

Calls of active or inactive are those of the source.

Assay [1] has as its system Human papillomavirus type 1a protein E7 (residues 44-93). Put plainly: HPV1a E7 fragment binders on microarrays, primary screen, biochemical, small-molecule microarray, residues 44-93, 635 nm fluorescence (AID 1108).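 Also: E7 fragment applied at 1 µg/mL in TBST for 1 h at 4 C; score combines spot fluorescence with its signal to noise ratio.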 The settings on record: small-molecule microarray binding, fluorescence 635 nm; higher = more signal.
The nature of assay [2]: modulators of HCV replicon luciferase signal, primary screen, HCV replication inhibitor project, Huh7 cells, luciferase reporter (AID 1109).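 Also: huh7 hepatoma cells harbouring a luciferase neomycin HCV replicon reporter; luciferase luminescence as measure of HCV replicon replication; test concentration not given here.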 The note with it: 48 h, higher = more signal.
The target in assay [3] is Left-right determination factor 2 (Homo sapiens) (UniProt O00292). Briefly: LEFTY2 binders on small-molecule microarrays, primary screen, biochemical, small-molecule microarray, 635 nm fluorescence scan (AID 1110). The settings on record: LEFTY2 binding, higher = more signal.
Assay [4] addresses Calmodulin-1 (Homo sapiens) (UniProt P0DP23). Put plainly: CALM1 binders on microarrays, EGTA buffer, profiling panel, biochemical, small-molecule microarray, Cy5-labelled CALM1 (AID 1111).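 Also: labelled calmodulin applied in Tris saline Tween buffer holding calcium plus EGTA and DTT.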 The settings on record: Cy5-CALM1 binding fluorescence, higher = more signal.
Assay [5] shares this target. Briefly: calcium-bound CALM1 binders on microarrays, profiling panel, artefact control for SMM control-protein annotation, biochemical, small-molecule microarray, Cy5-labelled CALM1, plus calcium (AID 1112).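 Also: score merges spot fluorescence with signal to noise from triplicate slides.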 The settings on record: Cy5-CALM1 binding fluorescence, higher = more signal.
Assay [6] can be described thus: small-molecule microarray binders of probe aWnt5a, primary screen, biochemical, biotinylated probe, 635/667 nm fluorescence (AID 1113).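 Also: score merges 667 nm fluorescence intensity with signal-to-noise per printed feature.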 The settings on record: higher = more signal.
The nature of assay [7]: small-molecule microarray binders of probe aShh, primary screen, biochemical, biotinylated probe, 635/667 nm fluorescence (AID 1114).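 Also: probe is biotin-labelled aShh protein from a stem cell growth factor screen; measures binding of labelled protein to compounds printed on the slide; score merges feature fluorescence at 667 nm with signal-to-noise.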 The note with it: higher = more signal.
The nature of assay [8]: small-molecule microarray binders of probe aNog, primary screen, biochemical, biotinylated probe, 635/667 nm fluorescence (AID 1115).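 Also: probe is biotinylated aNog protein used at 0.15 µg/mL for 1 h at 4 C; z-score combines 667 nm fluorescence of each spot with its signal to noise.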 The note with it: higher = more signal.
For assay [9], the target named is Torsin-1A-interacting protein 1 (Homo sapiens) (UniProt Q5JTV8). Briefly: LAP1 binders from COS7 cell lysate, primary screen, small-molecule microarray, 635/667 nm fluorescence (AID 1116). The settings on record: COS7-hLAP1 lysate binding, 635 nm fluorescence, higher = more signal.
The target of assay [10] is Alpha-bungarotoxin (Bungarus multicinctus) (UniProt P60615). Put plainly: alpha-bungarotoxin binders on microarray, profiling panel, artefact control for SMM control protein annotation, biochemical, small-molecule microarray, Alexa647 label, 635/667 nm fluorescence (AID 1117). The settings on record: alpha-BTX-A647 binding fluorescence, higher = more signal.
In the next assay the target is Albumin (Bos taurus) (UniProt P02769). Briefly: bovine serum albumin binders on microarray, profiling panel, artefact control for SMM control protein annotation, biochemical, small-molecule microarray, Alexa647 label, 635/667 nm fluorescence (AID 1118).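 Also: score merges 667 nm emission intensity and signal-to-noise per printed compound spot.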 The settings on record: BSA-A647 binding, fluorescence 635 nm, higher = more signal.
Assay [11] in a line: small-molecule microarray binders of probe aXIP, primary screen, biochemical, NeuroSMM set, 635/667 nm fluorescence (AID 1119).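 Also: probe is the protein aXip251-270 applied at 1 µg/mL to compound-printed slides; binding of probe to printed compounds measured as 667 nm fluorescence plus signal to noise.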 The settings on record: higher = more signal, called active from +8 up or from −8 down.
Assay [12] is described as follows: small-molecule binders of probe aNOTCH3, primary screen, biochemical, small-molecule microarray, 635/667 nm fluorescence (AID 1120).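 Also: probe is a biotin-tagged antibody raised against NOTCH3 rather than NOTCH3 protein; score merges spot fluorescence near 667 nm with spot signal to noise.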 The note with it: higher = more signal.
The nature of assay [13]: small-molecule binders of probe aNOTCH2, primary screen, biochemical, small-molecule microarray, 635/667 nm fluorescence (AID 1121).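 Also: score merges feature fluorescence read at 667 nm with its signal to noise.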 The settings on record: higher = more signal.
Assay [14] addresses Carbonic anhydrase 2 (Homo sapiens) (UniProt P00918). Briefly: CAII small-molecule binders, profiling panel, biochemical, small-molecule microarray, Alexa647-labelled CAII (AID 1122). The note with it: CAII-A647 binding fluorescence, higher = more signal.
Assay [15] is described as follows: COS7 lysate on small-molecule microarray, probe aHis, 635 nm (AID 1123).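 Also: z-score combines 667nm fluorescence intensity with signal-to-noise per printed compound spot.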 The settings on record: COS7 cell lysate, fluorescence, higher = more signal.
Assay [16] in a line: compound binding in COS7 lysate, probe aLAP1, primary screen, cell lysate, small-molecule microarray (AID 1124).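 Also: lysate comes from COS7 cells expressing LAP1 and is applied at 0.3 µg/mL; score merges spot fluorescence near 667 nm with signal-to-noise over triplicate slides.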 The note with it: probe aLAP1, fluorescence, higher = more signal.
The subject of the next assay is Sam68 (KHDRBS1). Put plainly: Sam68 small-molecule binders, primary screen, biochemical, small-molecule microarray, 635 nm fluorescence (AID 1125).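 Also: score merges 667 nm channel intensity with signal to noise over triplicate slides.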 The settings on record: small-molecule microarray binding, higher = more signal.
Assay [17] has as its system Chordin-like protein 2 (CHRDL2). Put plainly: CHRDL2 small-molecule binders, primary screen, biochemical, small-molecule microarray, 635 nm fluorescence (AID 1126).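 Also: printed compound slides probed with Chrdl2 protein at 4 µg/mL for 1 h at 4 C; score merges 667 nm emission intensity with signal to noise over three replicate slides.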 The settings on record: small-molecule microarray binding, fluorescence 635 nm; higher = more signal.
Assay [18] deals with Concanavalin-A (Canavalia ensiformis) (UniProt P02866). Put plainly: ConA small-molecule binders, primary screen, artefact control for SMM control protein annotation, biochemical, small-molecule microarray, Alexa647 label, 635 nm (AID 1127).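 Also: z combines 667 nm emission intensity with signal-to-noise across three replicate slides.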 The settings on record: ConA-A647 binding fluorescence, higher = more signal.
Concanavalin-A (Canavalia ensiformis), sequence (P02866 whole entry, looked up): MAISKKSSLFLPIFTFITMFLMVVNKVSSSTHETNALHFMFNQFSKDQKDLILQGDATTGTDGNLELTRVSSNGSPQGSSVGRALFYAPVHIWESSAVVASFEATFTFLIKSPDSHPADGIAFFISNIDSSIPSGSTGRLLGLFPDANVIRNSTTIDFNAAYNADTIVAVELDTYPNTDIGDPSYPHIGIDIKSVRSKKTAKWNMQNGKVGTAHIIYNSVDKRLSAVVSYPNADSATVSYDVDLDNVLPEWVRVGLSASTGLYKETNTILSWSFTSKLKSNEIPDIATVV

Torsin-1A-interacting protein 1 (Homo sapiens), sequence (Q5JTV8 whole entry, looked up): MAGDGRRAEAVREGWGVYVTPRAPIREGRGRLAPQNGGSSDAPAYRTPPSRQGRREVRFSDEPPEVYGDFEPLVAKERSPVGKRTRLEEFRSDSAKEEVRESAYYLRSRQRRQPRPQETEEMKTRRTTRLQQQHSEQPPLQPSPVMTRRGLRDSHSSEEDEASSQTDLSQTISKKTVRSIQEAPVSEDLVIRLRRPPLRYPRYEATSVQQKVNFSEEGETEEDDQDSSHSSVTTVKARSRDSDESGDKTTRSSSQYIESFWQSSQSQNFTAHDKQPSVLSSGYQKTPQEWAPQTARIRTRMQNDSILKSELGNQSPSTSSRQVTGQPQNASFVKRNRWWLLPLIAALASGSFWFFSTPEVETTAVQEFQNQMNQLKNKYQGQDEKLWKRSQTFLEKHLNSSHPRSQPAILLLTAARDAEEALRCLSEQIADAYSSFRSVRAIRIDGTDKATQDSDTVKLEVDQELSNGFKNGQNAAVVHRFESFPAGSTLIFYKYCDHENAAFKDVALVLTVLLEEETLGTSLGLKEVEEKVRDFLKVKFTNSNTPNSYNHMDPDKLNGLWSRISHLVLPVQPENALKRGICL
Left-right determination factor 2 (Homo sapiens), sequence (O00292 whole entry, looked up): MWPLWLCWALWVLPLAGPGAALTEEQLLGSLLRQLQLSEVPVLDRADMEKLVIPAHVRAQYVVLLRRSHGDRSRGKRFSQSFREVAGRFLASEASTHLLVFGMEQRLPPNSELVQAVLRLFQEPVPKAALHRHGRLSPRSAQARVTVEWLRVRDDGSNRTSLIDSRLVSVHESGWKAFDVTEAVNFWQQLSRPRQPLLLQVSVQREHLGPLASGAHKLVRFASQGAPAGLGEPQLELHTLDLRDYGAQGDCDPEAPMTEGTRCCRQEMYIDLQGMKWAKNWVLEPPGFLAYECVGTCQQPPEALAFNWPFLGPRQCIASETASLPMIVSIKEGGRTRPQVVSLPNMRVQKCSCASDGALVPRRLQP
Alpha-bungarotoxin (Bungarus multicinctus), sequence (P60615 whole entry, looked up): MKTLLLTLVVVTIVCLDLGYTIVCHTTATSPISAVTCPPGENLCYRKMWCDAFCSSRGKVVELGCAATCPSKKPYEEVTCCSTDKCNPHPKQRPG
Albumin (Bos taurus), sequence (P02769 whole entry, looked up): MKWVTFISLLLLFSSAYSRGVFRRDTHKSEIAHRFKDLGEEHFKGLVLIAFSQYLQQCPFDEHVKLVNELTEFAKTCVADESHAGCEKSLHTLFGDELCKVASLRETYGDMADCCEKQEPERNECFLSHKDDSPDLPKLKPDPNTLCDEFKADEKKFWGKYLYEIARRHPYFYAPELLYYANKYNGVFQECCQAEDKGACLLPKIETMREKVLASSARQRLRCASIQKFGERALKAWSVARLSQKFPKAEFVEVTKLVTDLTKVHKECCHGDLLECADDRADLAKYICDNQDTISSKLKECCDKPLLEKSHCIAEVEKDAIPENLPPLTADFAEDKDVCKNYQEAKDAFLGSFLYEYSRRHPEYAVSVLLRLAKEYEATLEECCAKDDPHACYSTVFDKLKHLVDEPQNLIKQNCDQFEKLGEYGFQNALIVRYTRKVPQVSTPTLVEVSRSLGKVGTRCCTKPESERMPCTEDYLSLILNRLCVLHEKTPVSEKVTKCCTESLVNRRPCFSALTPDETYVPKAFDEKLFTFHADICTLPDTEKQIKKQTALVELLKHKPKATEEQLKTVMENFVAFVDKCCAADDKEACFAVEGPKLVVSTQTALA

For the molecule `CCOC(=O)C1=C[C@@H](C(C)(C)C)N(S(=O)(=O)c2ccc(C)cc2)[C@H]1c1ccccc1`, the composite z-score in assay [1] was 0.834; in [3] it was 0.561; in [4] it was 1.99; in assay [5], 0.838; in assay [6], 0.0873; in [7] it was 0.0469. The composite z-score in [8] was 0.109; in assay [9], 1.26; in [10], 1.11; with Albumin (Bos taurus), 0.907; in assay [12] it was 0.176; in [13] it was -0.0836. The composite z-score is 0.343 in assay [14]; 0.29 in assay [15]; 0.931 in assay [16]; 1.31 in the assay with Sam68 (KHDRBS1); -0.196 in assay [17]; 0.94 in [18]. Also, in assay [2], the z-score is -2.05. Besides, the composite Z-score in assay [11] was 0.265 (inactive).

Regarding `COc1cc(CO)cc(I)c1O[C@H]1C=C(C(=O)NCCO)C[C@@H](NCC2CCCCC2)[C@@H]1O`, the composite z-score in [1] was 0.552; in assay [3] it was 0.392; in assay [4] it was -0.11; in [5], -0.197; in [6] it was -0.0512; in assay [7] it was 0.0639. In addition, the composite z-score in [8] was -0.319; in assay [9], 0.164; in assay [10] it was 0.394; with Albumin (Bos taurus), 0.0439; in assay [12] it was 0.107; in assay [13], -0.104. Besides, the composite z-score in assay [14] is 0.681; in assay [15], 1.14; in assay [16], -0.102; with Sam68 (KHDRBS1), 0.408; in assay [17], 0.168; in [18] it was 0.324. Also, the z-score in [2] was -1.58. The composite Z-score in assay [11] was -0.442 (inactive).

With `CN1C(=O)[C@@]2(Cc3ccccc3)N=C(c3ccc(OCCCO)cc3)O[C@H]2c2ccccc21`, the composite z-score in assay [1] is 1.3; in [3] it was 0.879; in assay [4], 0.329; in [5], 0.458; in [6] it was -0.0495; in assay [7] it was 0.0372. For the same molecule, the composite z-score is 1.26 in assay [8]; 0.344 in [9]; 0.846 in [10]; 0.495 with Albumin (Bos taurus); 0.0894 in [12]; -0.0226 in assay [13]. Also, the composite z-score is 0.603 in assay [14]; 2.68 in [15]; -0.233 in assay [16]; 1.19 in the assay on Sam68 (KHDRBS1); 0.882 in assay [17]; 1.11 in assay [18]. In assay [2], this molecule showed a z-score of -2.57. Moreover, the composite Z-score in assay [11] was 2.86 (inactive).

Take `Cc1cccc([C@H]2C[C@H]3C(Br)=C[C@@H]2C(=O)[C@]32CO2)c1`: the composite z-score in [1] is -0.97; in assay [3], 0.174; in assay [4], -0.206; in assay [5] it was -0.41; in assay [6], -0.18; in assay [7], -0.341. The composite z-score is -0.0784 in assay [8]; -0.188 in [9]; 0.106 in assay [10]; -0.904 in the assay with Albumin (Bos taurus); -0.125 in [12]; -0.16 in assay [13]. Further, the composite z-score in assay [14] is -0.255; in assay [15] it was -0.498; in assay [16], -0.552; with Sam68 (KHDRBS1) it was -0.721; in assay [17], 0.563; in assay [18], -0.051. Moreover, in assay [2], the z-score is -2.5. Moreover, the composite Z-score in assay [11] is 0.289 (inactive).

In the case of `CN(C)C(=O)[C@@]1(Cc2ccccc2)COC(c2ccc(OCCCO)cc2)=N1`, the composite z-score in assay [1] was -0.112; in assay [3], -0.906; in assay [4], 0.153; in assay [5], 0.369; in assay [6], -0.319; in [7], 0.0526. Besides, the composite z-score is -0.646 in assay [8]; 2 in [9]; -0.579 in assay [10]; 0.66 in the assay with Albumin (Bos taurus); -0.507 in [12]; -0.308 in [13]. Moreover, the composite z-score in [14] is 0.541; in [15] it was 2.86; in assay [16], 0.178; in the assay on Sam68 (KHDRBS1) it was 0.581; in [17], 0.26; in [18], 0.113. This molecule registered a z-score in assay [2] of -1.4. The composite Z-score in assay [11] was -0.655 (inactive).
